Screening results as filed in PubChem.
Hits are enriched below; roughly 2.4% of the tested compounds scored in any of these assays.
POLB inh = inhibitors of human DNA polymerase beta | actives 1.3% (n = 340,000) | AID 485314 | Pol beta primer extension/strand displacement, fluorescence kinetic | Potency, µM (doses to about 114 µM), usual class: inhibitors
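Reaction started by 50 nM substrate onto compound-treated Pol beta (10 nM, 15 min preincubation, room temperature); plates read at 0 min and 10 min. Normalized concentration-effect data fitted by four-parameter Hill equation.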
PGK inhibitor = inhibitors of T. brucei phosphoglycerate kinase | AID 602233 | Potency, µM (highest dose often 57.5 µM), usual class: inhibitors | P07378 | PGK/GAPDH coupled, Kinase-Glo luminescence, 60 min | actives 0.043% (n = 380,000); further: nearly all actives have a fitted effect of over 60% in size
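Luminescent ATP detection (Kinase-Glo Plus) follows a 60-minute room-temperature incubation, with wells lacking PGK as controls. Buffer: 100 mM TEA (pH 7.6), 5 mM MgCl2, 0.01% Tween-20. Coupling enzyme GAPDH (100 nM final) supplies unstable 1,3-BPG in-well.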
Pol iota inh = inhibitors of human DNA polymerase iota; AID 588590; Potency, µM (doses to about 115 µM), actives largely listed as inhibitors; Pol iota fluorescent replication assay, 10 min; actives 1% (n = 390,000)
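Pol iota at 10 nM preincubated 15 min with compounds at room temperature; reaction started with fluorescent substrate, 50 nM final. Fluorescence read kinetically at 0 and 10 min; buffer-only wells as negative control.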
Pol kappa inh = blocks human DNA polymerase kappa activity; AID 588579; purified Pol kappa, fluorescent DNA synthesis assay, 10 min; Potency, µM (highest dose often 107 µM), actives largely listed as inhibitors; actives 0.53% (n = 400,000); Q9UBT6
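First, compounds were pin-transferred onto 10 nM Pol kappa. After 15 min at room temperature, substrate was added to 50 nM final. Fluorescence was then measured kinetically at 0 and 10 min.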
FEN1 inhibitor = human FEN1 inhibition. Recombinant FEN1 flap cleavage, fluorescence, 15 min. P39748. Potency, µM (series often up to 114 µM), hits mostly inhibitors. AID 588795. actives 0.35% (n = 390,000); further: nearly all actives have a fitted effect of over 65% in size
Target sequence (P39748 whole entry, looked up): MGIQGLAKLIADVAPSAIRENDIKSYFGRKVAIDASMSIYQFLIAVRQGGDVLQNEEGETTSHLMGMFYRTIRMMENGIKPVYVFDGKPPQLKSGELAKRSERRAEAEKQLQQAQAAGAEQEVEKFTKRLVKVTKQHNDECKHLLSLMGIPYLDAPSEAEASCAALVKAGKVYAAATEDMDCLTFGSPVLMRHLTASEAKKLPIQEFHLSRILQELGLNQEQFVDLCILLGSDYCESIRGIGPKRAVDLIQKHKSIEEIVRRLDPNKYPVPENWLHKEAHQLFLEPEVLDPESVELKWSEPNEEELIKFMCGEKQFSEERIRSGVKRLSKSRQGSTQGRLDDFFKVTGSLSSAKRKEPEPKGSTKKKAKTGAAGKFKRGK
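With each library titrated from low to high concentration, compounds met 10 nM FEN1 for 15 min at room temperature before 50 nM substrate was added; readings at 0 and 15 min fed four-parameter Hill curve fits.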
POLH inh = DNA polymerase eta (human) inhibition. Q9Y253. recombinant Pol eta, fluorescent DNA replication assay. Potency, µM (series often up to 114 µM), usual class: inhibitors. actives 1.2% (n = 390,000)
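Pol eta (10 nM) was preincubated with compounds for 15 min at room temperature, after which fluorescent replication substrate (50 nM final) was added to start the reaction. Fluorescence was read kinetically at 0 and 10 min.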
Large screens that a line does not name were inactive; ! = not active in a repeat. The call rests on the fitted dose curve; in most records, active means well fitted curve in the direction sought with a large enough effect; inconclusive means small, poorly fitted or top-dose-only effect, or another doubt; inactive means no such curve, though single readings can be large; an effect the other way counts as inactive or inconclusive.

O=[N+]([O-])c1ccc(Cl)c(S(=O)(=O)Nc2cccc(-c3ccc(N4CCCC4)nn3)c2)c1	POLH inh inconclusive (no result: POLB inh)
O=c1cc(-c2ccc(O)cc2O)oc2ccccc12	none (no result: POLB inh, PGK inhibitor, Pol iota inh, FEN1 inhibitor, POLH inh)
O=C(Nc1ccncc1)c1cnn2c1NC(=C1CC1)C=C2C(F)F	none (no result: POLB inh, PGK inhibitor, POLH inh)
Cc1cccc(OCCn2c(CCNC(=O)C3CCCCC3)nc3ccccc32)c1	Pol iota inh inconclusive (no result: POLB inh, PGK inhibitor, POLH inh)
Cc1ccc(-c2cc(C(=O)O)c3cc(Br)ccc3n2)o1	POLB inh 22µM, Pol iota inh inconclusive, Pol kappa inh inconclusive, POLH inh 20µM
O=C(N=Nc1c(O)[nH]c2ccccc12)c1cccc(S(=O)(=O)Nc2ccccc2Cl)c1	none (no result: PGK inhibitor)
O=C(N/N=C/c1c[nH]c2ccccc12)c1ccc(O)c(O)c1	POLB inh 44.7µM, Pol iota inh inconclusive, Pol kappa inh inconclusive, POLH inh inconclusive
O=C1CCCc2c1sc1nc3n(c(=O)c21)CCCCC3	none
COc1c(O)cc2c(c1O)C1OC(CO)C(O)[C@H](O)[C@H]1OC2=O (stereo partly specified)	none (no result: POLB inh, PGK inhibitor, Pol iota inh, FEN1 inhibitor, POLH inh)
Oc1ccc(Cl)cc1C1C=C(c2ccc3c(c2)OCO3)NC(c2cc(Br)ccc2F)N1 (stereo unspecified)	Pol iota inh inconclusive, FEN1 inhibitor inconclusive (no result: POLB inh, PGK inhibitor, POLH inh)
COc1ccc(/C=C(\C#N)c2nc(-c3ccc(Cl)c(Cl)c3)cs2)cc1OC	none
S=c1[nH]nc(-c2cc(-c3ccccc3)n[nH]2)n1/N=C/c1ccccc1	none
CCOc1cccc(C(=O)c2ccc(O)c(O)c2O)c1	Pol kappa inh 4.47µM (no result: POLB inh, PGK inhibitor, Pol iota inh, FEN1 inhibitor, POLH inh)
CCCN1CNc2c(c(=O)[nH]c(=S)n2CCc2ccc(C)c(C)c2)C1	none (no result: POLB inh, PGK inhibitor, POLH inh)
O=Cc1[nH]c2ccccc2c1N(C(=O)CCl)c1ccc([N+](=O)[O-])cc1	none
Cc1ccc2c(c1)C(c1ccc(F)cc1)N(C(=O)COc1ccc(Cl)cc1Cl)CC(=O)N2 (stereo unspecified)	none
CC(=O)Nc1cccc(/C(C)=N/Nc2ccc(S(=O)(=O)Nc3ccccc3C(=O)O)cc2[N+](=O)[O-])c1	Pol iota inh inconclusive, FEN1 inhibitor 79µM, POLH inh 22µM (no result: POLB inh)
COc1ccc(Cn2c(O)c(C=Nc3ccc(OC)cc3)c3ccccc3c2=O)cc1	none
CC(NC(=O)Nc1ccc(O)cc1)(C(F)(F)F)C(F)(F)F	Pol iota inh 11µM
Cc1nn(CC(=O)NCCc2ccco2)c(=O)c2nn(-c3ccccc3)c(C)c12	POLB inh 89µM, Pol iota inh 22µM, POLH inh 32µM
CCCC(=O)OCC1CN(Cc2ccco2)S(=O)(=O)c2c(F)cccc2O1 (stereo unspecified)	Pol iota inh 71µM (no result: POLB inh)
Cc1ccc(Cn2c(C(C)Nc3nc(-c4ccc(F)cc4)cs3)nc3cc(C(=O)NCCCO)ccc32)cc1 (stereo unspecified)	Pol iota inh inconclusive (no result: POLB inh)
O=C1c2cccc3c2[C@@H](CCC3)CN1[C@@H]1CN2CCC1CC2	none (no result: POLB inh, PGK inhibitor, Pol iota inh, FEN1 inhibitor, POLH inh)
O=C(O)c1ccc(Cl)c(NC(=S)NC(=O)c2cccc(COc3ccccc3)c2)c1	POLB inh 25µM, POLH inh 45µM
CC(=O)Oc1ccc2occ(-c3ccccc3)c2c1	POLB inh 56µM
Cc1cccc(C)c1-n1cccc1/C=C1/C(=N)N2C(=NC1=O)SN=C2S(C)(=O)=O	POLB inh inconclusive, POLH inh 79µM
COc1ccc(Cn2nnnc2C(c2ccccc2)N2CCN(c3ccccc3)CC2)cc1 (stereo unspecified)	none (no result: POLB inh, PGK inhibitor, POLH inh)
O=C(N=Nc1c(O)[nH]c2ccc([N+](=O)[O-])cc12)c1ccccc1[N+](=O)[O-]	none
COC(=O)c1[nH]c2c(c1C)C(=O)CC(c1ccccc1)C2 (stereo unspecified)	none (no result: PGK inhibitor)
CCOc1ccc(-c2cc3cc(OC)c(OC)cc3c(C)n2)cc1	none
OCCOCCN1CCN(C2=Nc3ccccc3Sc3ccccc32)CC1	none
Cc1ccc(C)c(N2CCN(S(=O)(=O)c3ccc4[nH]c(=O)ccc4c3)CC2)c1	POLB inh 28.2µM, Pol iota inh inconclusive, POLH inh inconclusive
COc1ccc(-c2csc(C(C#N)=C(O)CSc3nccn3C)n2)cc1OC	Pol iota inh 14µM, POLH inh 45µM (no result: POLB inh)
COCCOC(=O)C1=C(C)NC(=O)NC1c1ccc(OC(=O)c2ccco2)c(OC)c1 (stereo unspecified)	none
CCOc1ccc(C(=O)NC2CC(=O)N(c3ccc(C)cc3)C2)cc1OCC (stereo unspecified)	none
COc1ccc(/C=N/NC(=O)c2ccc(NC(=O)c3cccc([N+](=O)[O-])c3)cc2)c(C(=O)O)c1OC	POLB inh 70.8µM, Pol iota inh inconclusive, POLH inh 79.4µM
CCOC(=O)NC1(NC2CCCCC2)Oc2ccccc2O1	POLB inh 25.1µM, Pol iota inh 70.8µM, Pol kappa inh 79.4µM
Nc1cc(C(=O)OCC(=O)c2ccc(CC(=O)N3CCOCC3)s2)ccc1Cl	Pol iota inh 12.6µM, Pol kappa inh inconclusive, POLH inh 28.2µM (no result: POLB inh)
CCN(CC)S(=O)(=O)c1cc(NC(=O)Cn2ncc(Cl)c(Cl)c2=O)ccc1C	POLB inh 28µM, Pol iota inh 25µM, Pol kappa inh 71µM, POLH inh 35µM
CCOc1ccccc1NC(=O)Cn1c(=O)n(CCCC(=O)NCCOC)c(=O)c2cc(OC)c(OC)cc21	Pol iota inh 89µM, Pol kappa inh inconclusive
CCOC(=O)c1cc2c(=O)n3ccccc3nc2n(Cc2ccco2)c1=NC(=O)c1cccc(Br)c1	POLB inh 22.4µM, Pol iota inh 39.8µM, FEN1 inhibitor inconclusive
CCCN1C(=O)c2ccccc2NC1c1ccc(OC)c(COc2cccc(OC)c2)c1 (stereo unspecified)	none (no result: POLB inh, PGK inhibitor, POLH inh)
O=C1c2ccccc2C(=O)N1c1nc(-c2ccc(F)cc2)cs1	none (no result: POLB inh, PGK inhibitor, POLH inh)
COc1ccc(-c2nc3c(c(SCC(=O)Nc4cccc(O)c4)n2)Cc2c(CO)cnc(C)c2O3)cc1	POLB inh 1.58µM!, Pol iota inh 6.31µM, Pol kappa inh 79.4µM!, FEN1 inhibitor inconclusive, POLH inh 20µM
COc1cccc(NC(=O)NNC(=O)CCc2ccc(O)c(O)c2)c1	Pol iota inh 40µM, Pol kappa inh 25µM
CCOc1ccc(/C=C/c2nc(C#N)c(N3CCC(C)CC3)o2)cc1	none
CC1=C(C(=O)Nc2cccnc2)C(c2ccccc2)n2nc(SCc3ccccc3)nc2N1 (stereo unspecified)	none
CCOc1ccc(N(C)c2ccc(/C=C3/SC(=S)NC3=O)cc2)cc1	POLB inh inconclusive, Pol iota inh inconclusive, FEN1 inhibitor inconclusive
Cc1ccc(/C=C/C(=O)O)cc1S(=O)(=O)Nc1ccc(C(=O)O)cc1	POLH inh inconclusive
CCCCC(C)/C=C(C)/C=C(\C)C(=O)NC1=CC(O)(/C=C/C=C/C=C/C(=O)NC2=C(O)CCC2=O)C2OC2C1=O (stereo unspecified)	Pol kappa inh 26.7µM (no result: POLB inh, PGK inhibitor, Pol iota inh, FEN1 inhibitor, POLH inh)
Cc1coc2c(C)c3oc(=O)c(CCC(=O)N(C)CC(=O)O)c(C)c3cc12	POLB inh 79.4µM, POLH inh 20µM
COc1ccc(/C=C2/C(=O)N(Cc3ccccc3)N=C2C)cc1	Pol iota inh 22µM
